# Active and inactive are the calls of the source.
# Assays:
# [1] = compounds binding Alexa647 anti-His antibody – biochemical, small-molecule microarray, 635 nm fluorescence, artefact control for SMM control protein annotation, primary screen (AID 1128); conditions: higher = more signal;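 also: score merges feature fluorescence with signal-to-noise for each printed compound spot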
# [2] = test system: Human papillomavirus type 1a E7 protein (residues 1-88); assay: HPV1a E7 small-molecule binders, primary screen, biochemical, small-molecule microarray, residues 1-88, 635 nm (AID 1129); conditions: small-molecule microarray binding, fluorescence 635 nm; higher = more signal
# [3] = molecular target: Focal adhesion kinase 1 (Homo sapiens) (UniProt Q05397); assay: PTK2 protein binding on printed compound slides – biochemical, small-molecule microarray, 635/667 nm fluorescence, BSA, DTT, primary screen (AID 1130); conditions: 635 nm fluorescence, higher = more signal;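 also: composite of spot emission at 667 nm and signal to noise over triplicate slides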
# [4] = test system: Fibrinogen (Alexa647-labelled); assay: Alexa647-fibrinogen binding to printed small molecules – biochemical, small-molecule microarray, 635/667 nm fluorescence, artefact control for SMM control-protein annotation, profiling panel (AID 1131); conditions: fibrinogen-A647 binding fluorescence, higher = more signal;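 also: z-score merges 667 nm fluorescence with per-spot signal-to-noise over triplicate slides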
# [5] = molecular target: Follistatin (Homo sapiens) (UniProt P19883); assay: FST protein binding to printed compounds – biochemical, small-molecule microarray, 635/667 nm fluorescence, primary screen (AID 1132); conditions: 635 nm fluorescence, higher = more signal
# [6] = molecular target: Fibroblast growth factor 2 (Homo sapiens) (UniProt P09038); assay: basic fibroblast growth factor binding to printed compounds – biochemical, small-molecule microarray, 635/667 nm fluorescence, primary screen (AID 1133); conditions: FGF2, fluorescence 635/667, higher = more signal
# [7] = JC-1 mitochondrial potential readout, lung cancer cells – cell-based, A549, JC-1 fluorescence, basal, 24 h, 100 nL, profiling panel (AID 1138); conditions: higher = more signal;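 also: A549 lung adenocarcinoma cells under basal conditions with no added stimulus; test concentration not given here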
# Lefty1 = Lefty1 protein binding to printed compounds – biochemical, small-molecule microarray, 635/667 nm fluorescence, primary screen (AID 1139); conditions: fluorescence 635/667, higher = more signal
# [8] = test system: wheat germ agglutinin (Triticum aestivum), Alexa647-labelled; assay: Alexa647-WGA lectin binding to printed small molecules – biochemical, small-molecule microarray, 635/667 nm fluorescence, artefact control for SMM control-protein annotation, profiling panel (AID 1140); conditions: WGA-A647 binding, 635 nm fluorescence, higher = more signal;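 also: score merges 667 nm feature emission with signal to noise over triplicate slides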
# [9] = molecular target: Luciferin 4-monooxygenase (Photinus pyralis) (UniProt P08659); assay: inhibition of purified Photinus pyralis luciferase – biochemical, luminescence, purified enzyme, 2006 set, primary screen (AID 1141); conditions: purified firefly luciferase, SteadyGlo luminescence, 30 min; higher = more signal, called active from +8 up or from −8 down;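 also: cell-free assay with purified firefly luciferase at 100 ng per well in PBS; test concentration not given here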
# Sequence of Luciferin 4-monooxygenase (Photinus pyralis) (P08659 whole entry, looked up): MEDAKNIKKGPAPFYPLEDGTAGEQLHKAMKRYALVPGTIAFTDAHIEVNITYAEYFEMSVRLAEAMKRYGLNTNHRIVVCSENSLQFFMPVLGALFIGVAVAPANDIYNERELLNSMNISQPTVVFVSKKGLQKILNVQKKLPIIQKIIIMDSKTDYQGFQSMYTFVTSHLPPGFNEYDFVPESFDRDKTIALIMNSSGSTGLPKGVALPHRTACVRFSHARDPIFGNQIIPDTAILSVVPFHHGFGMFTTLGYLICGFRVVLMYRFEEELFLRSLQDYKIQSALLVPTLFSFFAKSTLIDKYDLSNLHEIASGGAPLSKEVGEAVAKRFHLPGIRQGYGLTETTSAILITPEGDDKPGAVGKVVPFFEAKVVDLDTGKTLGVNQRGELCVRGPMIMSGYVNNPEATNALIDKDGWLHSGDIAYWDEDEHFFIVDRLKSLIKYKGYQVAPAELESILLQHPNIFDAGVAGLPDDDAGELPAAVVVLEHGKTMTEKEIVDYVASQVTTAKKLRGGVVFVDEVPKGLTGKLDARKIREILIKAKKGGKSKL
# Sequence of Fibroblast growth factor 2 (Homo sapiens) (P09038 whole entry, looked up): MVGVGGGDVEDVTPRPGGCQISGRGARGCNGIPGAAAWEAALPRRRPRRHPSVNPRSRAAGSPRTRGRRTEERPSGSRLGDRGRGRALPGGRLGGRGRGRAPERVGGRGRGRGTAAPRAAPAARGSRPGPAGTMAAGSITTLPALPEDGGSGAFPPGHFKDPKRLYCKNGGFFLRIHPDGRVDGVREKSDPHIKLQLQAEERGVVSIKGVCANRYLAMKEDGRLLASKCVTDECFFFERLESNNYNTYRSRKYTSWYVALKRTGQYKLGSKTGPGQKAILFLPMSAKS
# Sequence of Follistatin (Homo sapiens) (P19883 whole entry, looked up): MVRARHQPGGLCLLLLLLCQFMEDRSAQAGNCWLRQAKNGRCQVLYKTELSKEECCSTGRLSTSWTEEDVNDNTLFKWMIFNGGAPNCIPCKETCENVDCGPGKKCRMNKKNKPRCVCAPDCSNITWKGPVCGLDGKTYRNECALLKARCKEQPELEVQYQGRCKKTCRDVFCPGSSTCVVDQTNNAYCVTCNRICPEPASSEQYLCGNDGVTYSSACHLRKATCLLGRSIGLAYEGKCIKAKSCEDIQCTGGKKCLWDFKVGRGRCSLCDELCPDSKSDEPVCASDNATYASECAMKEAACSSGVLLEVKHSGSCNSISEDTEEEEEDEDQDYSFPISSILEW
# Sequence of Focal adhesion kinase 1 (Homo sapiens) (Q05397 whole entry, looked up): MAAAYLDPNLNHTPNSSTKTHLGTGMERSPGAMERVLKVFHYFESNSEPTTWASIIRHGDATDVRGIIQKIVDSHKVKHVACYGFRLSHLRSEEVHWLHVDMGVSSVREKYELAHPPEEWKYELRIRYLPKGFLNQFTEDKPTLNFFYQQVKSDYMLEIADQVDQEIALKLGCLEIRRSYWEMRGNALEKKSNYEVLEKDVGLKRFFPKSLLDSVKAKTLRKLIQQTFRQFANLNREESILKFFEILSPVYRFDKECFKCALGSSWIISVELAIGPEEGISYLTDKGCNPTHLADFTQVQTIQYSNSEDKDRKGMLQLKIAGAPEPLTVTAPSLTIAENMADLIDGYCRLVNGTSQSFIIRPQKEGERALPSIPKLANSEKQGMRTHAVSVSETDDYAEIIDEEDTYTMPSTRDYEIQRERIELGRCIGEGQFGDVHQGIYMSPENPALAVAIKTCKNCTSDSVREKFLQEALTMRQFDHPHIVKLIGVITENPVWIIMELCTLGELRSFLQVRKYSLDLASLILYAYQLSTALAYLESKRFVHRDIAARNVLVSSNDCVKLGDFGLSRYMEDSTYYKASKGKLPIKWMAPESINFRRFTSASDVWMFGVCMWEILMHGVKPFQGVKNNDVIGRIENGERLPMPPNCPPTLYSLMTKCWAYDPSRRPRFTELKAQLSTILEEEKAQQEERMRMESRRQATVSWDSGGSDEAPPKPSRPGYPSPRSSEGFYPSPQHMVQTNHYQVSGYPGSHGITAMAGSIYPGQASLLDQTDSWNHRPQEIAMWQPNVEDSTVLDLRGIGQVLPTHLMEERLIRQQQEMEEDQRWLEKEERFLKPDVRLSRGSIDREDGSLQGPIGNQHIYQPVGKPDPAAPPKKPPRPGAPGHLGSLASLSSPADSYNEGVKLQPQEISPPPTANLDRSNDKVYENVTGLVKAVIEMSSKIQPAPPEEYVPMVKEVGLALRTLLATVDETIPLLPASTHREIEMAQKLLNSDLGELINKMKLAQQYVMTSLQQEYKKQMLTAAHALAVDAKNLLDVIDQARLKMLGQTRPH
Structure (SMILES),composite z-score [1],composite z-score [2],composite z-score [3],composite z-score [4],composite z-score [5],composite z-score [6],z-score [7],composite z-score (Lefty1),composite z-score [8],z-score [9]
C=CCC(OC(C)=O)[C@@H]1[C@@H](N(Cc2ccc(-c3cccc(C(F)(F)F)c3)o2)C(=O)c2cccc3ccccc23)c2cc(OCCCO)ccc2N1C(=O)c1ccc(-c2ccccc2)cc1 (stereo not given in full),0.955,-0.661,-0.438,-0.739,0.999,0.598,-0.328,0.641,-0.643,0.23 (inactive)
COCCCNC(=O)[C@]1(Cc2ccccc2)N=C(c2ccc(OCCCO)cc2)O[C@@H]1c1ccccc1N=[N+]=[N-],0.36,1.22,-0.0142,0.977,1.25,0.401,-0.141,0.276,0.544,-4.67 (inactive)
CCCCC(O)C1C=CC2C(=O)N(Cc3ccccc3)C(=O)C2N1n1cnnc1 (stereo not given),2.39,0.433,0.242,0.892,0.457,-0.0025,-0.721,0.289,0.652,1.48 (inactive)
COC(=O)[C@@]1(Cc2ccc(OC)cc2)[C@H]2c3cc(C(=O)N4CCCC4)n(CCc4ccc(O)c(OC)c4)c3C[C@H]2CN1C(=O)c1ccccc1,0.772,0.23,0.717,0.219,-0.625,-0.46,-0.0583,-1.78,0.0523,0.551 (inactive)
CCCC=C(CCC)[C@@H](NS(=O)(=O)c1cccc2cccnc12)c1ccc(C(=O)OC)cc1,1.4,0.36,0.542,0.395,1.31,0.33,0.0272,0.162,-0.0663,2.48 (inactive)
COc1ccc(C#Cc2ccc3c(c2)[C@]2(C(=O)N3)[C@H](C(=O)O)[C@H]3C(=O)O[C@H](c4ccccc4)[C@H](c4ccccc4)N3[C@@H]2c2ccc(OCCO)cc2)cc1,2.61,1.19,0.681,0.836,0.714,0.56,-2.47,0.128,1.18,-5.18 (inactive)
COc1ccc([Si](C)(C)[C@@H]2[C@@H](CC(=O)N(CCO)Cc3ccccc3)O[C@]3(C(=O)N(C)c4c(Br)cc(C)cc43)[C@H]2C)cc1,0.926,0.304,0.19,-0.537,1.08,0.957,-1.33,1.17,0.114,-0.314 (inactive)
OCCCC1=CC(c2cccs2)N(Cc2cccc(OC(F)(F)F)c2)CC1 (stereo not given),0.357,-0.138,0.316,-1.42,-0.17,-0.546,0.593,0.226,0.771,-0.605 (inactive)
CCOc1cc(C(O)C2C=CC3C(=O)NC(=O)C3N2Nc2ccccn2)ccc1O (stereo not given),0.227,0.255,-0.0976,-0.32,0.262,0.835,0.208,-0.0684,-0.298,0.25 (inactive)
COCC(=C=CC[C@@H](O)c1ccccc1OCCO)C[C@@H](O)c1ccccn1,-0.415,0.845,0.287,-0.853,0.968,0.466,-0.00359,0.913,0.293,-0.578 (inactive)
COCCCNC(=O)[C@@]1(C)c2ccccc2C(=O)N(c2ccc(C)cn2)[C@H]1c1ccc(CO)cc1,-0.545,-0.454,-0.193,-1.03,-0.0423,0.204,-0.9,-0.939,0.421,0.522 (inactive)
CCCN1C(=O)[C@@]2(Cc3ccccc3)N=C(c3ccc(OCCCO)cc3)O[C@H]2c2ccccc21,0.856,1.08,0.86,0.753,1.42,1.73,0.686,0.757,0.445,-4.05 (inactive)
O=C(O)[C@@]1(Cc2ccccc2)COC(c2ccc(OCCCO)cc2)=N1,-0.951,-0.915,-0.375,-2.33,0.24,-0.33,0.315,-1.18,-0.723,-3.65 (inactive)
C=CCNC(=O)[C@H]1[C@@H]2C(=O)O[C@@H](c3ccccc3)[C@@H](c3ccccc3)N2[C@@H](c2ccc(O)cc2)[C@]12C(=O)N(C(=O)OCCOC)c1ccc(C#CC3(O)CCCCCC3)cc12,1.23,1.18,0.737,0.485,0.759,0.678,1.14,0.218,0.764,-0.991 (inactive)
CN(C)C(=O)[C@@]1(CCC(=O)OC(C)(C)C)COC(c2ccc(OCCCO)cc2)=N1,0.282,1.11,1.63,-0.254,0.625,-0.357,-0.191,-0.235,0.334,0.995 (inactive)
[N-]=[N+]=Nc1ccccc1[C@H]1OC(c2ccc(OCCCO)cc2)=N[C@@]1(Cc1ccccc1)C(=O)NCc1ccccc1,1.29,1.2,0.425,0.997,1.15,0.291,0.361,0.362,0.415,-6.55 (inactive)

Structure (SMILES),composite z-score [1],composite z-score [2],composite z-score [3],composite z-score [4],composite z-score [5],composite z-score [6],z-score [7],composite z-score (Lefty1),composite z-score [8],z-score [9]
OCc1ccc(-c2cc[n+](Cc3cccc(OC(F)(F)F)c3)cc2)cc1,2.33,1.07,0.0665,0.708,1.45,1.25,-0.884,1.47,0.528,0.194 (inactive)
COCC(=C=CC[C@@H](O)c1ccccc1OCCO)C[C@@H](O)COCc1ccccc1,0.477,1.01,-0.134,0.357,0.403,0.456,1.8,0.317,1.05,-2.4 (inactive)
COC(=O)[C@@]1(Cc2ccccc2)[C@H]2c3cc(C(=O)N4CCCC4)n(Cc4ccccc4)c3C[C@H]2CN1C(=O)c1ccccc1,0.673,1.24,0.756,0.524,0.841,-0.407,0.339,0.272,0.893,0.886 (inactive)
COc1ccc(C#Cc2ccc3c(c2)[C@]2(C(=O)N3)[C@H](c3ccc(OCCO)cc3)N3[C@H](c4ccccc4)[C@H](c4ccccc4)OC(=O)[C@H]3[C@@H]2C(=O)N2CCN(c3ncccn3)CC2)cc1,0.197,0.816,0.0451,0.771,1.01,0.0495,-1.38,0.305,0.776,0.713 (inactive)
COc1ccc([Si](C)(C)[C@H]2[C@H](CC(=O)N3CCC[C@H]3CO)O[C@@]3(C(=O)N(Cc4ccc(N5C(=O)c6cccc7cccc5c67)cc4)c4ccccc43)[C@@H]2C)cc1,1.7,1.17,1.18,0.864,1.07,1.21,0.285,1.48,0.682,0.0355 (inactive)
CC(C)NC(=O)[C@@]1(Cc2ccccc2I)c2ccccc2C(=O)N(Cc2ccccc2C(F)(F)F)[C@H]1c1ccc(CO)cc1,0.992,0.906,0.601,0.75,0.464,0.125,1.29,0.266,1.15,-0.793 (inactive)
COC(=O)[C@@]1(Cc2ccccc2N=[N+]=[N-])N=C(c2ccc(OCCCO)cc2)O[C@H]1c1ccccc1,2.23,1.13,0.771,0.422,0.465,0.19,-1.26,0.138,0.0657,-2.7 (inactive)
COc1ccc([Si](C)(C)[C@@H]2[C@@H](CC(=O)N3Cc4ccccc4C[C@H]3CO)O[C@]3(C(=O)N(Cc4cccc(N5CCCCC5=O)c4)c4ccccc43)[C@H]2C)cc1,1.02,1.13,0.739,0.641,1.36,1.57,-0.96,1.5,0.676,0.227 (inactive)
CN(C)CCCCCCNC(=O)[C@@H]1C[C@@H]2C(=O)NCC(=O)N2[C@@H]1c1ccc(O)cc1,2.07,1.18,1.28,0.842,1.42,1.65,-0.736,1.68,0.974,0.335 (inactive)
CCOC(=O)C1=CCC(c2cccc(Cl)c2)O1 (stereo not given),0.433,0.54,-0.192,0.2,-0.0085,-0.505,-1.14,-0.0196,0.225,1.7 (inactive)
O=C1c2ccccc2[C@](Cc2ccccc2I)(C(=O)NCC(F)(F)F)[C@H](c2ccc(CO)cc2)N1Cc1ccccc1,0.0638,1.17,0.77,0.97,1.14,-0.0189,0.71,0.343,0.469,0.875 (inactive)
COC(=O)[C@]1(Cc2ccccc2N=[N+]=[N-])N=C(c2ccc(OCCCO)cc2)O[C@@H]1c1ccccc1,0.334,1.09,-0.141,0.215,0.313,-0.101,1.02,-0.489,0.244,-2.2 (inactive)
COc1ccc([Si](C)(C)[C@@H]2[C@@H](CCO)O[C@]3(C(=O)N(Cc4ccccc4)c4ccc(N5C(=O)COc6ccccc65)cc43)[C@H]2C)cc1,0.807,1.13,0.294,0.191,0.197,-0.177,-0.081,0.351,0.622,0.806 (inactive)
CCC[C@@H]1C[C@@]1(CCC)[C@@H](NC(=O)c1ccco1)c1ccc(Cl)cc1,-0.348,-1.71,-0.386,-0.495,-0.388,-0.882,0.523,-0.769,-0.493,-0.31 (inactive)
C=C(COC)C(=O)CC[C@H](OC(=O)c1ccccc1-c1ccccc1C(=O)O)c1ccc(OCCO)cc1,2.56,1.08,0.033,0.879,1.42,1.35,-0.66,1.59,0.564,-2.22 (inactive)
COc1cccc(C)c1NC(=O)O[C@H]1[C@H](OC(=O)Nc2ccccc2)[C@H](OC(=O)Nc2ccccc2)[C@@H](OC)O[C@@H]1CO,1.44,1.26,1.01,0.442,0.615,-0.21,0.138,-0.337,0.861,-0.852 (inactive)

# Reference: PubChem BioAssay
